Hits are enriched below; roughly 2.4% of the tested compounds scored in any of these assays.
D2 PAM-1: positive allosteric modulators of human D2 dopamine receptor; P14416; DiscoveRx D2 beta-arrestin cells, luminescence, 90 min; 100% = 57 uM dopamine signal; potentiation, % (concentration not given with the values); 360,000 compounds, 0.23% hits; AID 624464; in the data active = potentiation above about 50%
Target sequence (P14416 whole entry, looked up): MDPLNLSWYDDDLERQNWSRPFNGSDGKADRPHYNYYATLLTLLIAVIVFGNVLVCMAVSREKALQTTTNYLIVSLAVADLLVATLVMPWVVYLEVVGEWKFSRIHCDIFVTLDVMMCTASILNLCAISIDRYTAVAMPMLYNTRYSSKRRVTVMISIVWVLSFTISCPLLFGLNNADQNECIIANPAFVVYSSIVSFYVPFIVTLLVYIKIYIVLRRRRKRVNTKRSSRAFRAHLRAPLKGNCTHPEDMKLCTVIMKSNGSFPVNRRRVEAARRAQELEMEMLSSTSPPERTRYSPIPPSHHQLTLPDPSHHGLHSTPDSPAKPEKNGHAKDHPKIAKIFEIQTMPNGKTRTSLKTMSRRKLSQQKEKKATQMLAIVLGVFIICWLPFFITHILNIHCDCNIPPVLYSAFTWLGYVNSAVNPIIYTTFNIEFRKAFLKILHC
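D2 cells co-treated with compound plus 50 nM dopamine (EC20) for 90 min at 37 deg C to detect potentiation. Beta-arrestin recruitment was read as enzyme-fragment luminescence after 1 h at ambient temperature. Full response was set by 57 uM dopamine.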
D2 ag-1: human D2 receptor agonism in beta-arrestin assay. P14416. DiscoveRx PathHunter D2 beta-arrestin, luminescence, 90 min; 100% = 57 uM dopamine signal. 360,000 compounds, 0.084% hits. activation, % (concentration not given with the values); in the data active = activation above about 40%
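Agonist mode: compounds alone added to overnight-plated D2 PathHunter cells for 90 min at 37 C, with 57 uM final dopamine (EC100) defining full response. Beta-arrestin recruitment detected by chemiluminescent reagent, read after 1 h at ambient temperature.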
D2 ag-2: activates the human D2 dopamine receptor; HEK293 T-REx D2 cells, calcium flux agonist mode; activation, % at 2 µM; 340,000 compounds, 0.53% hits; P14416;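 active = activation over 3 SD above normal in the single-dose calcium agonist read, cut at about 30% in these data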; also: 0% is about no effect
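Agonism is scored from calcium flux in a force-coupled, inducible HEK293 cell line expressing D2, read kinetically for 180 s after compound addition against dopamine controls.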
D2 antagonist: D2 dopamine receptor (human) antagonism | P14416 | HEK293 TREx D2 cells, calcium flux, dopamine EC80 | inhibition, % at 10 µM | 340,000 compounds, 2% hits; in the data active = inhibition above about 30%; inactive = below that, where a call was filed; also: 0% is about no effect
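Calcium mobilization kinetics were recorded at 1 s intervals in tetracycline-induced HEK293 T-REx D2 cells, first for 180 s after compound addition and then 180 s after EC80 dopamine.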
D2 PAM-2: D2 dopamine receptor (human) potentiation. potentiation, % at 10 µM. P14416. 340,000 compounds, 0.34% hits. HEK293 T-REx D2, calcium flux, EC20 dopamine potentiation;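 active = potentiation over 3 SD above the plate norm, cut at about 30% in these data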; also: 0% is about no effect
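Primary screen. Calcium kinetics in induced HEK293 T-REx D2 cells: compound pre-addition 180 s, EC20 dopamine, 180 s more.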
The depositor's hits bear a star; ? = inconclusive; . = not tested or not shown.

SMILES	D2 PAM-1	D2 ag-1	D2 ag-2	D2 antagonist	D2 PAM-2
O=C(CN1C(=O)NC2(CCOc3ccccc32)C1=O)c1ccc(F)cc1 (stereo not given)	0.7	5.7	1.1	-7.4	2.5
CCN(CC)S(=O)(=O)c1ccc2c(c1)nc(SCC(=O)NC1CC1)n2-c1ccccc1OC	-5.0	-2.3	1.0	50.5*	.
COc1cc(/C=N/N2C(=O)CSC2=S)cc(Br)c1O	-0.2	-1.4	10.6	43.6*	-4.4
O=C(CCC(=O)Nc1ccc(Br)cc1)N/N=C/c1ccccc1F	-5.5	3.3	-0.5	7.1	-0.6
Cn1c(=O)c2c(nc(-n3ccnc3)n2Cc2ccc([N+](=O)[O-])cc2)n(C)c1=O	-13.9	-3.0	-0.1	30.6*	-0.5
O=C(CCCOc1ccccc1)Nc1nc2ccccc2[nH]1	-0.8	-1.9	-0.4	-1.8	69.7*
CC1CCN(CCCCOc2ccc(C(C)(C)C)cc2)CC1	-12.6	1.8	0.7	32.6*	-19.7
Cc1ccc2cc3cc(C(=O)N4CCN(c5ccccc5)CC4)sc3nc2c1	.	.	0.5	.	-0.6
Cc1nc(N2CCN(Cc3ccc4c(c3)OCO4)CC2)c2cc(-c3ccccc3)sc2n1	-9.3	5.3	1.2	4.4	-10.5
O=c1cc(C(F)(F)F)oc2c1ccc1ccccc12	-5.5	-1.3	3.3	33.7*	4.4
Cc1ccc(OCCCC(=O)Nc2nc3ccccc3[nH]2)cc1	7.8	5.3	0.3	-12.2	10.7
COc1ccccc1C/C(N)=N/OC(=O)c1cccs1	53.4*	?	0.1	3.1	-3.9
CC1CCN(CC[C@H]2CCCN2S(=O)(=O)c2cccc(O)c2)CC1	-23.4	-5.4	0.2	34.3*	-20.9
COc1cc(C(=O)NC2CCN(Cc3ccccc3)CC2)cc(Cl)c1OC	-25.7	-0.9	-0.3	88.9*	-24.0
CCOc1ccc(NC(=O)c2cccc(N3CCCS3(=O)=O)c2)cc1	.	.	0.3	.	2.7
Cc1cc(=O)oc2cc(OCC(O)CN3CCN(c4ccc(F)cc4)CC3)ccc12 (stereo not given)	-7.1	?	73.1*	75.9*	-19.3
CN(CC(=O)Nc1ccccc1Cl)C(=O)COC(=O)c1nc(Cl)ccc1Cl	-22.2	-3.7	-0.4	-22.4	-2.3
COc1ccc(CCNC(=O)c2ccc3nc(-c4ccco4)c(-c4ccco4)nc3c2)cc1OC	60.7*	9.5	6.0	-5.7	10.1
CC(=O)c1ccc2c(c1)C1C=CCC1C(c1ccc(S(=O)(=O)N3CCOCC3)cc1)N2 (stereo not given)	61.2*	9.8	0.8	2.8	13.5
Cc1ccc(NS(=O)(=O)c2c(C)nc3sc(C)cn3c2=O)c(C)c1	.	.	.	.	2.9
COc1ccc(OC)c([N+](=O)[O-])c1C(N)=O	50.1*	8.1	-0.4	6.8	-8.5
CC1=CC(=O)c2ccccc2C1=O	22.3	3.0	-0.6	-23.1	4.6
CCOC(=O)Cc1csc(NC(=O)c2cccc(OC)c2)n1	7.9	-3.3	0.4	6.7	3.0
Cc1ccc(C(=O)N2CCc3cc(CNS(=O)(=O)c4cccs4)ccc32)cc1	.	.	0.1	.	7.1
O=C(NC1CCCC1)c1ccccc1-c1ccccc1	-7.5	-3.6	0.2	-15.3	-1.5
SMILES	D2 PAM-1	D2 ag-1	D2 ag-2	D2 antagonist	D2 PAM-2
O=C(CCc1nnc2n(Cc3ccccc3Cl)c(=O)c3ccccc3n12)Nc1ccc(F)c(F)c1	.	.	-0.1	.	-7.1
Cc1ccccc1CN1C[C@@H]2C[C@@H](c3cnc(N4CCOCC4)s3)N3CCC[C@@]23C1=O	-6.9	0.6	0.7	36.7*	1.3
CCc1c(C)sc2nc(C(C)C)nc(SCC(=O)N3CCc4ccccc4C3)c12	-2.0	-0.9	-0.4	43.7*	-1.9
Cc1cc(C=O)c(C)n1-c1ccc(Cl)c(C(=O)O)c1	8.8	2.5	-1.3	37.0*	-13.0
COC(=O)/C(=C/c1cccc([N+](=O)[O-])c1)NC(=O)c1ccc(OC)cc1	2.0	-0.3	-0.5	9.8	6.4
O=C(/C=C/c1ccccc1)NCc1ccco1	-2.2	-5.6	-0.8	-16.4	11.9
O=C(Nc1ccc(F)c(Cl)c1)N1CCC(CN2CCc3ccccc3C2)CC1	.	.	-0.4	.	-20.7
CC1(C(=O)NS(=O)(=O)c2ccccc2Cl)CCN1C(=O)Cc1cccc2ccccc12 (stereo not given)	-2.0	1.5	.	.	.
COc1ccccc1CN(C)C(=O)CSc1nnc(C2CC2)n1C1CC1	1.2	-1.2	0.0	4.0	-12.0
CCCC(C(=O)NC1CCCC1)N(CC1CCCO1)C(=O)CNS(=O)(=O)c1ccc(F)cc1 (stereo not given)	-0.7	-3.6	0.2	31.8*	-3.9
Cc1cccc(C)c1OCC1CNC(=O)O1 (stereo not given)	-0.4	0.1	0.1	36.1*	3.5
O=C(NCCc1ccccc1Cl)c1cc2ccccn2n1	.	.	0.5	.	-3.3
O=C(CCN1C(=O)c2ccccc2C1=O)Nc1ccccc1C(F)(F)F	-5.9	-1.4	0.0	-16.4	8.8
OC(COc1ccc(Cl)cc1)CN1CCC(Cc2ccccc2)CC1 (stereo not given)	-29.7	1.2	1.1	22.1	-27.0
CC1C(=O)N(Cc2ccc([N+](=O)[O-])cc2)c2ccccc2N1C(=O)c1c(F)cccc1F (stereo not given)	7.7	4.4	-0.8	-6.2	-4.2
CC1CCN(CCOc2ccccc2-c2ccccc2)CC1	-13.9	-5.2	-0.2	75.0*	-15.2
CCOC(=O)c1sc2cccc(F)c2c1S(=O)(=O)Nc1ccccc1F	.	.	1.9	.	12.8
COc1cccc(CC(=O)OC(C)C(=O)NCc2ccc3c(c2)OCO3)c1 (stereo not given)	3.4	-3.8	0.0	55.1*	-6.5
Cc1ccc(-n2nnnc2CN2CCCCC2)cc1	-1.8	2.0	0.0	37.8*	0.6
O=C(CSc1nc(-c2ccco2)nc2cc(=O)[nH]n12)Nc1ccc(F)cc1	.	.	0.9	.	6.8
CC1(C)O[C@H]2[C@@H](O1)[C@@H](C(=O)Nc1ccc(F)c(F)c1)O[C@@H]1OC(C)(C)O[C@@H]12	.	.	0.3	.	.
O=C1CCNc2cc3ccccc3cc21	55.4*	14.9	-0.5	5.9	28.1
O=C(N/N=C/c1ccc(OC(F)F)cc1)c1ccc(Br)cc1	-30.8	0.3	-0.7	31.3*	-19.7
CCC(C)NS(=O)(=O)c1ccc(OCC(=O)Nc2ccc3c(c2)OCCO3)cc1 (stereo not given)	-0.7	-1.1	0.2	5.7	47.8*
CCc1ccccc1NC(=O)N1CCCC(CCC(=O)N(C)CCc2ccccn2)C1 (stereo not given)	-3.9	-1.7	-0.6	32.8*	-8.0
COc1cc(C2CC(=O)c3c([nH]c(C(=O)OC4CCCC4)c3C)C2)cc(OC)c1OC (stereo not given)	.	.	0.8	.	-4.3
c1csc(C(c2nnnn2C2CCCC2)N2CCCC3(CCCCC3)C2)c1 (stereo not given)	-1.8	-0.2	-0.1	30.8*	6.9

Assay outcomes from PubChem BioAssay.
